{"source": "ChEMBL document CHEMBL3988442", "about": "“University of Dundee, Small-Polar-MMV Screening Library” (2021)", "note": "Hit rate of the full screen: of about 48,000 compounds, about 13,000 (27%) showed an effect of 50% or more. Some of the results follow.", "data": [{"system": "Wolbachia pipientis", "assay": "Anti-Wolbachia Cell-Based Screen", "type": "functional", "parameters": "scale not given: in the data most compounds retested in dose-response had high values", "conditions": "5 µM", "units": {"Percent Effect": "%"}, "values": [{"smiles": "CCCN1CCN(C(=O)c2cccnc2-n2cncn2)CC1", "Percent Effect": 5.341}, {"smiles": "CC(C)CC(=O)N(C)Cc1nc(C(F)(F)F)cs1", "Percent Effect": 105.6}, {"smiles": "CC(CO)(NC(=O)Nc1nnc(C2CC2)s1)C1CCCCC1", "note": "(configuration not stated)", "Percent Effect": -9.055}, {"smiles": "CC(C)NC(=O)c1cc(-c2ccc(S(C)(=O)=O)cc2)c2cnn(C)c2n1", "Percent Effect": 110.4}, {"smiles": "Cc1nc(CN2CCN(C(=O)c3sccc3C)CC2)cs1", "Percent Effect": 154.8}, {"smiles": "COc1cc(F)ccc1C(C(=O)O)N1CCN(C2CCCCC2)CC1", "note": "(configuration not stated)", "Percent Effect": -11.47}, {"smiles": "O=C1CCC2(CCCN(c3ncnc4[nH]cnc34)C2)CN1CCCO", "note": "(configuration not stated)", "Percent Effect": -3.767}, {"smiles": "Cc1ccc(-c2ccnc(N3CCC4(CCO4)CC3)n2)c(C)n1", "Percent Effect": 1.011}, {"smiles": "COCCN1CCC1c1cc(NC2CCCC2)nc(C)n1", "note": "(configuration not stated)", "Percent Effect": 74.49}, {"smiles": "CCC(CO)N(Cc1ccccn1)C(=O)c1ncccc1C", "note": "(configuration not stated)", "Percent Effect": -0.3576}, {"smiles": "COc1ccc2c(c1)CC(C1CCOCC1)N(C(=O)c1ccnn1C)C2", "note": "(configuration not stated)", "Percent Effect": 146.4}, {"smiles": "Cc1ccc2cc(C3(O)CCN(C(=O)[C@@H]4CCCCN4)CC3)ccc2n1", "Percent Effect": -9.232}, {"smiles": "CC(C)CCN(C(=O)c1cccc(NC(N)=O)c1)C1CC1", "Percent Effect": -12.61}, {"smiles": "Cc1nnc(SCCCNC(=O)c2ccc3c(c2)OCO3)s1", "Percent Effect": -1.096}, {"smiles": "Cc1ccc(C(=O)NC2CCN(C(C)C)C2)c(=O)[nH]1", "note": "(configuration not stated)", "Percent Effect": 89.09}, {"smiles": "C[C@H](NC(=O)c1cnc(-c2ccccc2)nc1O)C(N)=O", "Percent Effect": -2.731}, {"smiles": "Cc1ncsc1C(=O)N1CCC(c2ccc3c(NC(C)C)n[nH]c3n2)C1", "note": "(configuration not stated)", "Percent Effect": 170.9}, {"smiles": "Cc1noc([C@@H]2C[C@H]3OCC[C@H]3N(Cc3sccc3C)C2)n1.O=C(O)C(F)(F)F", "Percent Effect": 9.269}, {"smiles": "Cc1ccsc1C(=O)NC(C)c1ccc2c(c1)CCC(=O)N2", "note": "(configuration not stated)", "Percent Effect": -2.921}, {"smiles": "CC(C)CNC(=O)c1cc2c(s1)CCN2S(C)(=O)=O", "Percent Effect": 101.5}, {"smiles": "CN(C)CCN1CCOCC2(CCCN(C(=O)c3ccccc3)C2)C1.O=C(O)C(F)(F)F.O=C(O)C(F)(F)F", "note": "(configuration not stated)", "Percent Effect": -4.449}, {"smiles": "O=C(NCC1CC1)C1CN(c2ncccn2)Cc2ccnn2C1.O=C(O)C(F)(F)F.O=C(O)C(F)(F)F", "note": "(configuration not stated)", "Percent Effect": 106}, {"smiles": "CCCS(=O)(=O)N1CCC(n2nc(-c3cc(C)oc3C)ccc2=O)CC1", "Percent Effect": 123.5}, {"smiles": "CC(C)Cc1ccc(S(=O)(=O)NCCCN2CCNC(=O)C2)cc1", "Percent Effect": 7.437}, {"smiles": "Clc1cnccc1N1CCCC2(CCCOC2)C1", "note": "(configuration not stated)", "Percent Effect": -10.01}, {"smiles": "Cc1cnn(CCNCC(=O)Nc2ccc(Br)cn2)c1", "Percent Effect": -4.986}, {"smiles": "Cc1cnc(C)c(N2CCC(Cc3ccccc3Cl)(C(=O)O)CC2)n1", "Percent Effect": 2.277}, {"smiles": "CC(C)(C)CCNC(=O)c1ccc(Cl)c(NS(C)(=O)=O)c1", "Percent Effect": -2.179}, {"smiles": "CC(=O)N1CCCN(C(C)C(=O)Nc2ccnn2C(C)C)CC1", "note": "(configuration not stated)", "Percent Effect": 14.5}, {"smiles": "Cc1ccc2cccc(C(=O)N3CCN(c4cccnn4)CC3)c2n1", "Percent Effect": -2.333}, {"smiles": "O=C(c1ccoc1)N1CCC2(CC1)COC(COCc1ccccn1)C2", "note": "(configuration not stated)", "Percent Effect": 4.399}, {"smiles": "Cc1noc2ncc(C(=O)N3CCCC(n4ccnc4C)C3)cc12", "note": "(configuration not stated)", "Percent Effect": -5.392}, {"smiles": "O=C(c1cc2c([nH]c1=O)CCC2)N1CCCCC1c1cccc(F)c1", "note": "(configuration not stated)", "Percent Effect": -12.81}, {"smiles": "O=C(c1ccoc1)N1CCCCC1c1nc[nH]n1", "note": "(configuration not stated)", "Percent Effect": 11.28}, {"smiles": "CN(C)CC(=O)N1CCC2(CCc3cc(-c4cccnc4)ccc32)CC1.O=C(O)C(F)(F)F.O=C(O)C(F)(F)F", "Percent Effect": 1.059}, {"smiles": "CC(C)(C)OC(=O)Cn1nc(C2CC2)cc(C(F)(F)F)c1=O", "Percent Effect": 2.885}, {"smiles": "CC1CN(C(=O)Nc2ccc(Cl)c(C(=O)NC3CC3)c2)CC(C)(C)O1", "note": "(configuration not stated)", "Percent Effect": -20.36}, {"smiles": "CC(C(=O)NCCN1CCCCCC1)n1cncn1", "note": "(configuration not stated)", "Percent Effect": 6.754}, {"smiles": "Cn1cc2ncn(CCCOc3cccnc3)c(=O)c2n1", "Percent Effect": -2.569}, {"smiles": "CNC(=O)CN1CCOCC2(CCCN(Cc3ccoc3)C2)C1", "note": "(configuration not stated)", "Percent Effect": 84.78}, {"smiles": "Cc1ccc(S(=O)(=O)NCC2(O)CCOc3ccccc32)s1", "note": "(configuration not stated)", "Percent Effect": 0.721}, {"smiles": "CC(C)(C)CC(=O)N1CCCC2(CC(C(=O)Nc3ccccc3)=NO2)C1", "note": "(configuration not stated)", "Percent Effect": 98.19}, {"smiles": "CCn1cncc1C1CC(=O)Nc2c1c(C)nn2-c1ccc(C)cc1", "note": "(configuration not stated)", "Percent Effect": -3.451}, {"smiles": "CC(NC(=O)Cn1cc(-c2ccccc2)cn1)C1CC1", "note": "(configuration not stated)", "Percent Effect": 82.35}, {"smiles": "c1ccc(-c2nc3c(c(NCCCn4cncn4)n2)CCNCC3)nc1", "Percent Effect": -4.021}, {"smiles": "CCc1ccc(CNC(=O)Nc2cc(C)on2)s1", "Percent Effect": -14.37}, {"smiles": "Cc1ncc(CN(C)C(=O)Nc2cccc(C(=O)N3CCOCC3)c2)s1", "Percent Effect": -6.788}, {"smiles": "Cn1cc(CN2CCC(c3[nH]ncc3S(C)(=O)=O)C2)cn1", "note": "(configuration not stated)", "Percent Effect": 89.03}, {"smiles": "Cn1cc(CN2CCCC(CCc3ccccc3C(F)(F)F)C2)cn1", "note": "(configuration not stated)", "Percent Effect": 9.578}, {"smiles": "O=C(NCC1(CO)CC1)c1nnn(-c2ccc(F)cc2)c1C1CC1", "Percent Effect": -10.21}, {"smiles": "Cn1cccc1CNCC1CCCn2cc(C(C)(C)C)nc21", "note": "(configuration not stated)", "Percent Effect": 4.297}, {"smiles": "CC(=O)N1CCN(c2cc(CCNC(=O)C(C)C)nc(C3CC3)n2)CC1", "Percent Effect": 74.84}, {"smiles": "CO[C@H]1CN(C(=O)c2cn3cc(C)ccc3n2)CC[C@@]12CCCO2", "Percent Effect": 93.74}, {"smiles": "Cc1noc(C)c1CN(C)CC1CC(C2CCCCC2)=NO1", "note": "(configuration not stated)", "Percent Effect": 7.193}, {"smiles": "CN(Cc1cccc(F)c1)C(=O)c1ccncc1Cl", "Percent Effect": -2.45}, {"smiles": "N#CC1CCCN(c2nc(-c3ccccc3)nc3c2CCNCC3)C1", "note": "(configuration not stated)", "Percent Effect": 6.584}, {"smiles": "Cc1nc(O)cc(CCNc2nc(N(C)C)nc(C)c2C)n1", "Percent Effect": 19.28}, {"smiles": "Cl.O=C(c1cccnc1)N1CCC2(CC1)CNc1c(F)cccc12", "Percent Effect": 106.5}, {"smiles": "COc1ccc(N2CCN(C(=O)CCn3nccc3C)C(C)C2)cc1", "note": "(configuration not stated)", "Percent Effect": -2.814}, {"smiles": "N#Cc1cccc(CN2CC3(CCCCN3c3cccnc3)CC2=O)c1.O=C(O)C(F)(F)F", "note": "(configuration not stated)", "Percent Effect": 9.304}, {"smiles": "CSCCC(O)C(=O)N1CCN(Cc2cccc(Cl)c2)CC1", "note": "(configuration not stated)", "Percent Effect": 8.238}, {"smiles": "Cc1nc(C#N)c(N2CCC(c3nc(-c4ccc(F)cc4)no3)CC2)o1", "Percent Effect": 10.17}, {"smiles": "O=C1NCCO[C@H]2CN(C(=O)CCc3ccc(Cl)cc3)CC[C@@H]12", "Percent Effect": 1.273}, {"smiles": "CC(C)(C)CC(=O)N1CC[C@H]2NC(=O)N(Cc3ccccc3)C(=O)[C@H]21", "Percent Effect": -1.242}, {"smiles": "Cc1nnc(NCC2(c3ccc(Cl)cc3Cl)CCOCC2)c(C#N)c1C", "Percent Effect": 25.06}, {"smiles": "CN1CCC(N2CCC(CN(Cc3ccncc3)C3CCC3)CC2)CC1", "Percent Effect": 7.68}, {"smiles": "O=C(Cn1ccc(=O)cc1)NCc1ccc2sccc2c1", "Percent Effect": -4.934}, {"smiles": "Cc1cc(C)n(CCC(=O)N2CCCC(n3cncn3)C2)n1", "note": "(configuration not stated)", "Percent Effect": -3.067}, {"smiles": "CCc1nc(C2CCCN2Cc2ccno2)no1", "note": "(configuration not stated)", "Percent Effect": 111.3}, {"smiles": "CCCc1nc(NCCCO)c2c(n1)c(C)nn2CC", "Percent Effect": 2.078}, {"smiles": "CC(=O)N1CCC2(CCN(CC3CCOC3)C2)CC1", "note": "(configuration not stated)", "Percent Effect": 104}, {"smiles": "Cc1cc(CN(C)CC2CCCCC2)no1", "Percent Effect": -1.2}, {"smiles": "O=S1(=O)NCC2(CCN(c3ncc(F)cn3)CC2)COc2ccccc21", "Percent Effect": -10.54}, {"smiles": "CC(C)(C)n1ncc(NCCc2ccccc2C(F)(F)F)c(Cl)c1=O", "Percent Effect": 139.1}, {"smiles": "COc1ccc(-c2noc(C(N)CCSC)n2)cc1", "note": "(configuration not stated)", "Percent Effect": 92.78}, {"smiles": "COc1cccc(OCC2CCCN(C3CCN(C(C)=O)CC3)C2)c1", "note": "(configuration not stated)", "Percent Effect": -9.945}, {"smiles": "CC(C)(C)C(=O)N1CCCN(c2ncnc3nc(N)ccc23)CC1", "Percent Effect": 6.072}, {"smiles": "O=S(=O)(Cc1ccccc1F)NCCN1CCOCC1", "Percent Effect": -10.21}, {"smiles": "COCCn1ccnc1C1CCCN(c2ncnc3c2CCC3)C1", "note": "(configuration not stated)", "Percent Effect": -0.4091}, {"smiles": "COCCOc1ccc(NC(=O)C2CCC2)cn1", "Percent Effect": -0.09217}, {"smiles": "CCCC1c2cccn2CCN1S(=O)(=O)N1CCOCC1", "note": "(configuration not stated)", "Percent Effect": 118.3}, {"smiles": "Cc1ocnc1C(=O)N[C@H]1CN(CC2CCC2)C[C@@H]1C(C)C", "Percent Effect": 16.35}, {"smiles": "CN(C)C(=O)Cc1ccc(NC(=O)NC2CCCC2)cc1", "Percent Effect": 20.91}, {"smiles": "Cc1cc(CN2CCCC(C)(CO)C2)ccc1F", "note": "(configuration not stated)", "Percent Effect": -2.653}, {"smiles": "O=C([C@H]1C[C@H]2OCC[C@H]2N(C(=O)C2CCOCC2)C1)N1CCCCO1", "Percent Effect": -4.541}, {"smiles": "CCc1cnc(N2CCC3(CCN(CC)C3=O)CC2)nc1", "Percent Effect": -13.53}, {"smiles": "COc1cccc2c1OCC(CNC(=O)CN(C)C1CCCC1)C2", "note": "(configuration not stated)", "Percent Effect": -4.207}]}]}
